Source: the supplement of paper PMC8975748
Where a name gives a salt, the structure may show the parent alone. ± gives the standard deviation of the averaged measurements.

Tests used:
[1] = tested on: Saccharomyces cerevisiae BY4741 SeMeCo community; assay: z-score of prototroph abundance vs DMSO median; higher = larger share of this subpopulation than in DMSO controls; conditions: 10 µM; 24 h; SM minimal medium; subpopulation (auxotrophy): Prototroph
Summary of the method: (§1)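 Scoring was based on each subpopulation's abundance, expressed as a z-score against the vehicle-well median. A Saccharomyces cerevisiae BY4741 community with four plasmids, each restoring one auxotrophy and encoding a distinct fluorescent protein, was pre-grown overnight to OD600 1.0, diluted to 0.3, and added at 70 µl to 384-well plates acoustically predosed with library drugs (10 µM final). It then grew 24 h in minimal SM medium before paraformaldehyde fixation and automated confocal microscopy, with single-auxotroph fluorescent strains setting thresholds and autofluorescence correction.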

[2] = tested on: Saccharomyces cerevisiae BY4741 SeMeCo community; assay: z-score of subpopulation abundance vs DMSO median, subpopulation auxotrophic for M; higher = larger share of this subpopulation than in DMSO controls; conditions: 10 µM; 24 h; SM minimal medium; subpopulation (auxotrophy): M
Summary of the method: as §1

[3] = tested on: Saccharomyces cerevisiae BY4741 SeMeCo community; assay: z-score of subpopulation abundance vs DMSO median, subpopulation auxotrophic for L; higher = larger share of this subpopulation than in DMSO controls; conditions: 10 µM; 24 h; SM minimal medium; subpopulation (auxotrophy): L
Summary of the method: as §1

[4] = tested on: Saccharomyces cerevisiae BY4741 SeMeCo community; assay: z-score of subpopulation abundance vs DMSO median, subpopulation auxotrophic for U; higher = larger share of this subpopulation than in DMSO controls; conditions: 10 µM; 24 h; SM minimal medium; subpopulation (auxotrophy): U
Summary of the method: as §1

[5] = tested on: Saccharomyces cerevisiae BY4741 SeMeCo community; assay: z-score of subpopulation abundance vs DMSO median, subpopulation auxotrophic for H; higher = larger share of this subpopulation than in DMSO controls; conditions: 10 µM; 24 h; SM minimal medium; subpopulation (auxotrophy): H
Summary of the method: as §1

[6] = tested on: Saccharomyces cerevisiae BY4741 SeMeCo community; assay: z-score of subpopulation abundance vs DMSO median, subpopulation auxotrophic for LU; higher = larger share of this subpopulation than in DMSO controls; conditions: 10 µM; 24 h; SM minimal medium; subpopulation (auxotrophy): LU
Summary of the method: as §1

[7] = tested on: Saccharomyces cerevisiae BY4741 SeMeCo community; assay: z-score of subpopulation abundance vs DMSO median, subpopulation auxotrophic for LM; higher = larger share of this subpopulation than in DMSO controls; conditions: 10 µM; 24 h; SM minimal medium; subpopulation (auxotrophy): LM
Summary of the method: as §1

[8] = tested on: Saccharomyces cerevisiae BY4741 SeMeCo community; assay: z-score of subpopulation abundance vs DMSO median, subpopulation auxotrophic for HM; higher = larger share of this subpopulation than in DMSO controls; conditions: 10 µM; 24 h; SM minimal medium; subpopulation (auxotrophy): HM
Summary of the method: as §1

[9] = tested on: Saccharomyces cerevisiae BY4741 SeMeCo community; assay: z-score of subpopulation abundance vs DMSO median, subpopulation auxotrophic for HU; higher = larger share of this subpopulation than in DMSO controls; conditions: 10 µM; 24 h; SM minimal medium; subpopulation (auxotrophy): HU
Summary of the method: as §1

[10] = tested on: Saccharomyces cerevisiae BY4741 SeMeCo community; assay: z-score of subpopulation abundance vs DMSO median, subpopulation auxotrophic for UM; higher = larger share of this subpopulation than in DMSO controls; conditions: 10 µM; 24 h; SM minimal medium; subpopulation (auxotrophy): UM
Summary of the method: as §1

[11] = tested on: Saccharomyces cerevisiae BY4741 SeMeCo community; assay: z-score of subpopulation abundance vs DMSO median, subpopulation auxotrophic for HL; higher = larger share of this subpopulation than in DMSO controls; conditions: 10 µM; 24 h; SM minimal medium; subpopulation (auxotrophy): HL
Summary of the method: as §1

[12] = tested on: Saccharomyces cerevisiae BY4741 SeMeCo community; assay: z-score of subpopulation abundance vs DMSO median, subpopulation auxotrophic for HUM; higher = larger share of this subpopulation than in DMSO controls; conditions: 10 µM; 24 h; SM minimal medium; subpopulation (auxotrophy): HUM
Summary of the method: as §1

[13] = tested on: Saccharomyces cerevisiae BY4741 SeMeCo community; assay: z-score of subpopulation abundance vs DMSO median, subpopulation auxotrophic for LUM; higher = larger share of this subpopulation than in DMSO controls; conditions: 10 µM; 24 h; SM minimal medium; subpopulation (auxotrophy): LUM
Summary of the method: as §1

[14] = tested on: Saccharomyces cerevisiae BY4741 SeMeCo community; assay: z-score of subpopulation abundance vs DMSO median, subpopulation auxotrophic for HLUM; higher = larger share of this subpopulation than in DMSO controls; conditions: 10 µM; 24 h; SM minimal medium; subpopulation (auxotrophy): HLUM
Summary of the method: as §1

[15] = tested on: Saccharomyces cerevisiae BY4741 SeMeCo community; assay: z-score of subpopulation abundance vs DMSO median, subpopulation auxotrophic for HLM; higher = larger share of this subpopulation than in DMSO controls; conditions: 10 µM; 24 h; SM minimal medium; subpopulation (auxotrophy): HLM
Summary of the method: as §1

[16] = tested on: Saccharomyces cerevisiae BY4741 SeMeCo community; assay: mean cell size (pixel area) (pixels); higher = larger cells; conditions: 10 µM; 24 h; SM minimal medium
Summary of the method: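 For 24 h, 70 µl of yeast culture diluted to OD600 = 0.3 from an overnight preculture at OD600 = 1.0 was kept in SM medium in 384-well plates acoustically predosed with drug, final 10 µM. The strain was Saccharomyces cerevisiae BY4741 forming a fluorescent community of four plasmids, each complementing one auxotrophy and carrying a fluorescent marker. Automated confocal microscopy of paraformaldehyde-fixed cells, analysed in Harmony, provided mean cell pixel area per well, which was averaged over 3 replicates. Same SeMeCo high-content imaging drug screen: Selleck FDA-approved drugs at 10 µM, 24 h in SM medium, 384-well plates, 3 replicates.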

| SMILES | z-score of prototroph abundance [1] | z-score of subpopulation abundance [2] | z-score of subpopulation abundance [3] | z-score of subpopulation abundance [4] | z-score of subpopulation abundance [5] | z-score of subpopulation abundance [6] | z-score of subpopulation abundance [7] | z-score of subpopulation abundance [8] | z-score of subpopulation abundance [9] | z-score of subpopulation abundance [10] | z-score of subpopulation abundance [11] | z-score of subpopulation abundance [12] | z-score of subpopulation abundance [13] | z-score of subpopulation abundance [14] | z-score of subpopulation abundance [15] | mean cell size [16] |
| --- | --- | --- | --- | --- | --- | --- | --- | --- | --- | --- | --- | --- | --- | --- | --- | --- |
| Nc1nc(O)c2ncn(CCC(CO)CO)c2n1 [Penciclovir] | -0.05 | -0.61 | -0.31 | 0.53 | 0.22 | 0.58 | -0.19 | 0.31 | 0.29 | 0.66 | -0.26 | 0.59 | -0.73 | -0.97 | – | – |
| COCCOC(=O)C1=C(C)NC(C)=C(C(=O)OC(C)C)C1c1cccc([N+](=O)[O-])c1 (stereo not drawn) [Nimodipine] | 0.04 | -0.26 | 0.55 | 0.32 | -0.5 | -0.12 | -0.2 | -0.32 | 0.19 | 0.69 | -0.61 | -0.42 | 0.35 | – | -0.43 | – |
| C[C@H]1c2cccc(O)c2C(O)=C2C(=O)[C@]3(O)C(O)=C(C(N)=O)C(=O)[C@@H](N(C)C)[C@@H]3[C@@H](O)[C@@H]21 [Doxycycline monohydrate] | 0.75 | -0.88 | 0.54 | -0.54 | 0.17 | -0.41 | – | -1.15 | -1.42 | -1.13 | -0.19 | – | 0.2 | 0.42 | 0.18 | – |
| CCCCCCCCc1ccc(CCC(N)(CO)CO)cc1 [Fingolimod] | – | -1.67 | -1.22 | -1.09 | -0.65 | -0.72 | -1.42 | -1.86 | -0.71 | -1.44 | -1.71 | -1.31 | -1.47 | -1.27 | -1.02 | – |
| O=C(N[C@H](CO)[C@H](O)c1ccc([N+](=O)[O-])cc1)C(Cl)Cl [Chloramphenicol] | -0.39 | 0.86 | 0.12 | -0.21 | -0.01 | -0.22 | 0.1 | -0.25 | – | -0.39 | 0.18 | – | 0.23 | 0.45 | 0.01 | 12.5 ± 0.17 |
| Clc1ccc(COC(Cn2ccnc2)c2ccc(Cl)cc2Cl)c(Cl)c1 (stereo not drawn) [Miconazole Nitrate] | -8.17 | -6.38 | -2.76 | – | 29.9 | -0.2 | -3.18 | 0.3 | 15.7 | 1.18 | – | 6.7 | 0.15 | 9.42 | – | – |
| CCOc1ccc(NC(C)=O)cc1 [Phenacetin] | -0.61 | 0.1 | -0.65 | 0.86 | 0.23 | 0.1 | – | 0.08 | 0.77 | 0.96 | -0.01 | 1.17 | -0.17 | 0.17 | 0.8 | 12.6 ± 0.17 |
| CCCNC(C)C(=O)Nc1ccccc1C (stereo not drawn) [Prilocaine] | – | -0.72 | 1 | -0.13 | 0.48 | 0.36 | -0.18 | 0.09 | – | -0.84 | -0.2 | – | 0.36 | 0.52 | 0.16 | 12.51 ± 0.059 |
| CO/N=C(\C(=O)N[C@@H]1C(=O)N2C(C(=O)O)=C(CSC(=O)c3ccco3)CS[C@H]12)c1csc(N)n1 [Ceftiofur] | – | -0.46 | -0.31 | 0.57 | 0.28 | 0.54 | – | -0.13 | 0.47 | 0.79 | 0.39 | 0.28 | -0.02 | 0.07 | – | 12.28 ± 0.045 |
| COc1ccccc1OCC(O)CN1CCN(CC(=O)Nc2c(C)cccc2C)CC1 (stereo not drawn) [Ranolazine 2HCl] | 0.5 | -0.08 | 0.24 | -0.29 | – | 0.35 | -0.74 | – | -0.09 | -0.16 | 0.26 | -0.12 | -0.47 | -0.5 | – | – |
| CCCN1CCCC[C@H]1C(=O)Nc1c(C)cccc1C [Ropivacaine HCl] | -0.38 | – | 0.47 | 0.42 | – | 0.42 | 0.37 | -0.41 | -0.21 | 0.78 | -0.74 | -0.03 | -0.08 | 0.18 | – | 12.6 ± 0.13 |
| O=S(=O)(O)CCCCOC[C@H]1O[C@@H]2O[C@H]3[C@H](O)[C@@H](O)[C@@H](O[C@H]4[C@H](O)[C@@H](O)[C@@H](O[C@H]5[C@H](O)[C@@H](O)[C@@H](O[C@H]6[C@H](O)[C@@H](O)[C@@H](O[C@H]7[C@H](O)[C@@H](O)[C@@H](O[C@H]8[C@H](O)[C@@H](O)[C@@H](O[C@H]1[C@H](O)[C@H]2O)O[C@@H]8CO)O[C@@H]7COCCCCS(=O)(=O)O)O[C@@H]6COCCCCS(=O)(=O)O)O[C@@H]5COCCCCS(=O)(=O)O)O[C@@H]4COCCCCS(=O)(=O)O)O[C@@H]3COCCCCS(=O)(=O)O | – | – | – | – | – | – | – | – | – | – | – | – | – | – | – | 12.1 ± 0.26 |
| O=C(O)c1cc(-c2ccc(F)cc2F)ccc1O [Diflunisal] | 3.54 | – | – | -2.37 | – | -1.6 | -1.23 | -1.55 | -2.05 | – | – | – | -1.08 | -0.39 | -0.45 | 13.1 ± 0.14 |
